This note sets out measurements from PubChem BioAssay (NCI).

The structures appear in SMILES notation. The panel holds about 79,000 compounds, 15% with a hit somewhere; the sample as a whole holds those more often. A number with no mark means an inactive call. Activity calls are given as the source filed them. No stated cut-off is given here; in the data, active means growth inhibition above about 70%; inactive means the rest.

Experiment [1] is described as follows: NCI Yeast Anticancer Drug Screen. Data for the rad50 strain (AID 155).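 Further: 0% = growth of vehicle-only cultures of the same strain.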 Conditions: S. cerevisiae rad50 strain growth inhibition, active compounds read high. The method, boiled down:
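Relative growth inhibition (compound vs vehicle) was measured in yeast with a defined repair-gene alteration.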

A short description of experiment [2]: NCI Yeast Anticancer Drug Screen. Data for the mec2-1 strain (AID 157). Conditions: S. cerevisiae mec2-1 strain, active compounds read high. The method in brief:
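Mutant yeast (mec2-1) grown with compound; growth inhibition relative to vehicle control reported.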

Experiment [3] in a line: NCI Yeast Anticancer Drug Screen. Data for the sgs1 mgt1 strain (AID 161).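 Further: 0% = growth of cultures given vehicle only.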 The conditions noted are these: S. cerevisiae sgs1 mgt1 strain, active compounds read high. The method, boiled down:
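Percent growth inhibition was derived by comparing compound-exposed mutant yeast with vehicle-exposed cultures. The strain carries alterations in DNA damage repair.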

Experiment [4] in a line: NCI Yeast Anticancer Drug Screen. Data for the cln2 rad14 strain (AID 165).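 Further: 0% = growth equal to vehicle treated cultures.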 The conditions noted are these: S. cerevisiae cln2 rad14 strain, active compounds read high. The method in brief: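 Readout is yeast growth inhibition versus vehicle-treated controls, using a strain with cln2 and rad14 alterations exposed to compound.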
The nature of experiment [5]: NCI Yeast Anticancer Drug Screen. Data for the bub3 strain (AID 167). Conditions: S. cerevisiae bub3 mutant strain, active compounds read high. The method, boiled down: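 Screening used yeast with an engineered genetic alteration affecting cell cycle control. Compound-exposed cultures were compared with vehicle cultures, and reduced growth was taken as inhibition.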
Experiment [6] can be described thus: NCI Yeast Anticancer Drug Screen. Data for the mlh1 rad18 strain (AID 175). Conditions: S. cerevisiae mlh1 rad18 strain growth inhibition, active compounds read high. The method in brief:
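Genetically defined yeast (DNA repair-deficient) exposed to compounds; growth inhibition determined relative to vehicle.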

Where [7] appears, read: at 5.0 µM (retest, dose inferred, filed as 0.5).
The mark [8] stands for this setting: at 50.0 µM (retest, dose inferred, filed as 5.0).

On to `O=C1/C(=C\c2ccccc2)CCC/C1=C\O`, for which the growth inhibition was -139% in experiment [1] (setting [7]); -89% in experiment [1] (setting [8]); 39.9% in experiment [1] (at 50.0 µM); -46% in experiment [2] (setting [7]); -40% in experiment [2] (setting [8]); 46.5% in experiment [2] (at 50.0 µM). Also, the growth inhibition is -50% in experiment [3] (setting [7]); -44% in experiment [3] (setting [8]); 6.4% in experiment [3] (at 50.0 µM); -56% in experiment [4] (setting [7]); -56% in experiment [4] (setting [8]); 33.9% in experiment [4] (at 50.0 µM). Moreover, the growth inhibition is -64% in experiment [5] (setting [7]); -68% in experiment [5] (setting [8]); 20% in experiment [5] (at 50.0 µM); -112% in experiment [6] (setting [7]); -92% in experiment [6] (setting [8]); 58.2% in experiment [6] (at 50.0 µM).
Turning to `COc1cc(CSc2ccc(O)cc2)cc(OC)c1OC`, the growth inhibition in experiment [1] (setting [7]) was -3%; in experiment [1] (setting [8]), 34%; in experiment [1] (at 50.0 µM), 79.1% (active); in experiment [2] (setting [7]), -18%; in experiment [2] (setting [8]) it was -16%; in experiment [2] (at 50.0 µM), 84.3% (active). Besides, the growth inhibition is -24% in experiment [3] (setting [7]); 29% in experiment [3] (setting [8]); 84.9% (active) in experiment [3] (at 50.0 µM); -18% in experiment [4] (setting [7]); 4% in experiment [4] (setting [8]); 50% in experiment [4] (at 50.0 µM). For the same molecule, the growth inhibition in experiment [5] (setting [7]) is -13%; in experiment [5] (setting [8]) it was 21%; in experiment [5] (at 50.0 µM), 81.8% (active); in experiment [6] (setting [7]), -5%; in experiment [6] (setting [8]), -4%; in experiment [6] (at 50.0 µM), 82.3% (active).
For the molecule `C=CCSc1nc2ccccc2c(=O)n1Cc1ccco1`, the growth inhibition was 50% in experiment [1] (setting [7]); 59% in experiment [1] (setting [8]); -7.25% in experiment [1] (at 50.0 µM); 25% in experiment [2] (setting [7]); 36% in experiment [2] (setting [8]); -12.2% in experiment [2] (at 50.0 µM). Moreover, the growth inhibition in experiment [3] (setting [7]) is 33%; in experiment [3] (setting [8]), 59%; in experiment [3] (at 50.0 µM), 22.4%; in experiment [4] (setting [7]), 27%; in experiment [4] (setting [8]) it was 26%; in experiment [4] (at 50.0 µM), -54.2%. Also, the growth inhibition is 45% in experiment [5] (setting [7]); 77% (active) in experiment [5] (setting [8]); 19.4% in experiment [5] (at 50.0 µM); 43% in experiment [6] (setting [7]); 64% in experiment [6] (setting [8]); 46.5% in experiment [6] (at 50.0 µM).
Take `O=C(O)NCc1ccccc1` (tested in a mixture with another compound): the growth inhibition is 11% in experiment [1] (setting [7]); 94% (active) in experiment [1] (setting [8]); 94% (active) in experiment [1] (at 50.0 µM); -12% in experiment [2] (setting [7]); 40% in experiment [2] (setting [8]); 14.8% in experiment [2] (at 50.0 µM). For the same molecule, the growth inhibition was -5% in experiment [3] (setting [7]); 74% (active) in experiment [3] (setting [8]); 36.1% in experiment [3] (at 50.0 µM); 5% in experiment [4] (setting [7]); 98% (active) in experiment [4] (setting [8]); 60% in experiment [4] (at 50.0 µM). Besides, the growth inhibition in experiment [5] (setting [7]) is 23%; in experiment [5] (setting [8]) it was 98% (active); in experiment [5] (at 50.0 µM) it was 87.5% (active); in experiment [6] (setting [7]), 3%; in experiment [6] (setting [8]), 80% (active); in experiment [6] (at 50.0 µM) it was 88% (active).
On to `O=C(c1ccccc1)C(Br)CCCC(Br)C(=O)c1ccccc1` (configuration not stated), for which the growth inhibition is 30% in experiment [1] (setting [7]); 64% in experiment [1] (setting [8]); 97% (active) in experiment [1] (at 50.0 µM); 16% in experiment [2] (setting [7]); 51% in experiment [2] (setting [8]); 96.3% (active) in experiment [2] (at 50.0 µM). In addition, the growth inhibition in experiment [3] (setting [7]) was 19%; in experiment [3] (setting [8]), 81% (active); in experiment [3] (at 50.0 µM) it was 96% (active); in experiment [4] (setting [7]) it was 15%; in experiment [4] (setting [8]) it was 32%; in experiment [4] (at 50.0 µM) it was 67.2%. Moreover, the growth inhibition in experiment [5] (setting [7]) is 23%; in experiment [5] (setting [8]), 73% (active); in experiment [5] (at 50.0 µM), 97.3% (active); in experiment [6] (setting [7]), 24%; in experiment [6] (setting [8]), 60%; in experiment [6] (at 50.0 µM), 95.5% (active).
For the molecule `NNC(=S)N/N=C(\CC1OC(=O)c2ccccc21)c1ccccc1O` (configuration not stated), the growth inhibition in experiment [1] (setting [7]) was 6%; in experiment [1] (setting [8]) it was -3%; in experiment [1] (at 50.0 µM), 80.1% (active); in experiment [2] (setting [7]), -12%; in experiment [2] (setting [8]), -17%; in experiment [2] (at 50.0 µM), 60.2%. Moreover, the growth inhibition in experiment [3] (setting [7]) is 22%; in experiment [3] (setting [8]), 7%; in experiment [3] (at 50.0 µM) it was 56.1%; in experiment [4] (setting [7]), 11%; in experiment [4] (setting [8]), 4%; in experiment [4] (at 50.0 µM), 32%. Moreover, the growth inhibition in experiment [5] (setting [7]) was -9%; in experiment [5] (setting [8]), 13%; in experiment [5] (at 50.0 µM) it was 58.1%; in experiment [6] (setting [7]), -43%; in experiment [6] (setting [8]), -27%; in experiment [6] (at 50.0 µM), 84.2% (active).
Turning to `O=C1OC(c2ccc(O)cc2)=C(c2ccccc2)C1c1ccccc1` (configuration not stated), the growth inhibition in experiment [1] (setting [7]) was 9%; in experiment [1] (setting [8]) it was 36%; in experiment [1] (at 50.0 µM), 99.4% (active); in experiment [2] (setting [7]), -7%; in experiment [2] (setting [8]), 29%; in experiment [2] (at 50.0 µM), 99.5% (active). Further, the growth inhibition in experiment [3] (setting [7]) is -10%; in experiment [3] (setting [8]), 47%; in experiment [3] (at 50.0 µM), 99.5% (active); in experiment [4] (setting [7]) it was 4%; in experiment [4] (setting [8]), 26%; in experiment [4] (at 50.0 µM), 99.5% (active). The growth inhibition in experiment [5] (setting [7]) is 2%; in experiment [5] (setting [8]), 29%; in experiment [5] (at 50.0 µM) it was 99.4% (active); in experiment [6] (setting [7]) it was 10%; in experiment [6] (setting [8]), 67%; in experiment [6] (at 50.0 µM), 99.5% (active).
In the case of `COc1ccc(N=NC(C(=O)c2ccccc2)C(=O)c2ccccc2)cc1`, the growth inhibition in experiment [1] (setting [7]) was 29%; in experiment [1] (setting [8]), 96% (active); in experiment [1] (at 50.0 µM), 92.3% (active); in experiment [2] (setting [7]), -1%; in experiment [2] (setting [8]) it was 94% (active); in experiment [2] (at 50.0 µM) it was 93.2% (active). Also, the growth inhibition in experiment [3] (setting [7]) is 20%; in experiment [3] (setting [8]), 94% (active); in experiment [3] (at 50.0 µM) it was 92.4% (active); in experiment [4] (setting [7]), 6%; in experiment [4] (setting [8]), 95% (active); in experiment [4] (at 50.0 µM), 88.7% (active). The growth inhibition in experiment [5] (setting [7]) is -3%; in experiment [5] (setting [8]), 97% (active); in experiment [5] (at 50.0 µM), 91.2% (active); in experiment [6] (setting [7]) it was -18%; in experiment [6] (setting [8]), 97% (active); in experiment [6] (at 50.0 µM) it was 91.2% (active).
`c1ccc([P+](c2ccccc2)(c2ccccc2)C2CCCC2)cc1`: the growth inhibition was -18% in experiment [1] (setting [7]); 7% in experiment [1] (setting [8]); 96.8% (active) in experiment [1] (at 50.0 µM); -13% in experiment [2] (setting [7]); 15% in experiment [2] (setting [8]); 97.5% (active) in experiment [2] (at 50.0 µM). Further, the growth inhibition in experiment [3] (setting [7]) was -13%; in experiment [3] (setting [8]), 40%; in experiment [3] (at 50.0 µM), 97.6% (active); in experiment [4] (setting [7]), -3%; in experiment [4] (setting [8]) it was -1%; in experiment [4] (at 50.0 µM) it was 98.3% (active). For the same molecule, the growth inhibition in experiment [5] (setting [7]) was 0%; in experiment [5] (setting [8]), -1%; in experiment [5] (at 50.0 µM) it was 95.5% (active); in experiment [6] (setting [7]) it was 11%; in experiment [6] (setting [8]), 32%; in experiment [6] (at 50.0 µM), 98.5% (active).
